Screens as filed in PubChem BioAssay.
An excerpt weighted towards active compounds, which were near 3% of everything screened.
PAFAH1B2 inh: PAFAH1B2 (human) inhibition; recombinant PAFAH1B2, FP-rhodamine activity probe, fluorescence polarization; inhibition, % at 3.39 µM; actives 1.2% (n = 340,000); AID 492953;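 active = inhibition above the mean of all tested compounds plus 3 SD, cut at about 24% in these data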;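 note: 0% = enzyme with DMSO and 100% = wells lacking PAFAH1B2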
Target sequence (P68402 whole entry, looked up): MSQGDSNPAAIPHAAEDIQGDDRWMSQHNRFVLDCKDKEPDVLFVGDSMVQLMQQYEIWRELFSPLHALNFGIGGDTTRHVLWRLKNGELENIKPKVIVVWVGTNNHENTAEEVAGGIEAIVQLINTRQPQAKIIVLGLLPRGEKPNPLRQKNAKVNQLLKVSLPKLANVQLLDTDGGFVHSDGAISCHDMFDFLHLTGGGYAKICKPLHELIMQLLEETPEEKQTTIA
pPAFAH FP inh: inhibitors of human plasma PAF acetylhydrolase (pPAFAH) | inhibition, % at 3.39 µM | Q13093 | actives 1.5% (n = 330,000) | recombinant pPAFAH, FP-rhodamine probe fluorescence polarization;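 active = inhibition above the mean inhibition across the screen plus 3 SD, cut at about 25% in these data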;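 note: inhibitors block binding of the rhodamine activity-based probe so polarization drops; 0% = enzyme with DMSO and 100% = wells lacking pPAFAH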
PAFAH1B3 FP inh: PAFAH1B3 (human) inhibition; AID 492972; Q15102; actives 0.28% (n = 340,000); recombinant PAFAH1B3, FP-rhodamine probe, fluorescence polarization; inhibition, % at 3.39 µM;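 active = inhibition above the screen-wide average of all tested compounds plus 3 SD, cut at about 25% in these data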;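 note: 0% = enzyme with DMSO only and 100% = wells lacking PAFAH1B3 protein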
Target sequence (Q15102 whole entry, looked up): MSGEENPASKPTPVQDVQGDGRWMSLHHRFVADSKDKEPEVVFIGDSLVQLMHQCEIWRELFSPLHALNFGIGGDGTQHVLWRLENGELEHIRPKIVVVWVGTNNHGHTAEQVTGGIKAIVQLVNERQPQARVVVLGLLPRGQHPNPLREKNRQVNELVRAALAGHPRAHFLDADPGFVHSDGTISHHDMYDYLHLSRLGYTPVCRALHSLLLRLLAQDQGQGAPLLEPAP
PP5 inh: PP5 (human) phosphatase inhibition. P53041. purified PP5c, OMFP substrate fluorescence. inhibition, % at 6.7 µM. actives 0.18% (n = 320,000). AID 1987;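 active = inhibition above the campaign's mean inhibition across all tested compounds plus 3 SD, cut at about 9.5% in these data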;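 note: 0% = DMSO only and 100% = 100 µM cantharidin control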
PAFAH2 FP inh: PAFAH2 (human) inhibition. Q99487. recombinant PAFAH2, FP-rhodamine activity probe, fluorescence polarization. inhibition, % at 3.39 µM. actives 0.99% (n = 340,000). AID 492956;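 active = inhibition above the mean over all tested compounds plus 3 SD, cut at about 30% in these data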;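 note: inhibitors block probe labeling of enzyme so polarization drops; 0% = enzyme with DMSO and 100% = wells lacking PAFAH2 protein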
Fh CTSL1 inh: counter-screen for PFM18AAP inhibitors: inhibitors of F. hepatica cathepsin L1; actives 0.49% (n = 300,000); inhibition, % at 5.96 µM; recombinant F. hepatica cathepsin L1, Z-Leu-Arg-MCA fluorescence;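 active = inhibition above the mean of all tested compounds plus 3 SD, set per screening campaign, cut at about 17% in these data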;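 note: 0% = plate median of test compound wells and 100% = 1 µM Z-Phe-Ala-diazomethylketone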
pPAFAH FP conf: confirmation of human plasma PAF acetylhydrolase (pPAFAH) inhibitors; shares compounds with pPAFAH FP inh; recombinant pPAFAH, FP-Rh probe fluorescence polarization; inhibition, % at 3.39 µM; actives 72% (n = 2,300); AID 463230;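 active = mean inhibition of the triplicate above the hit cutoff set for the earlier primary screen, cut at about 25% in these data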;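 note: 0% = enzyme with DMSO and 100% = wells lacking pPAFAH enzyme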
* marks the source's active call; other numbers are inactive results; x = no result shown.

SMILES | PAFAH1B2 inh | pPAFAH FP inh | PAFAH1B3 FP inh | PP5 inh | PAFAH2 FP inh | Fh CTSL1 inh | pPAFAH FP conf
Cn1c2ccccc2c2cc(/C=N/NC(=O)c3cc(O)ccc3O)ccc21 | 30.3* | 57.4* | 59.1* | 1.0 | 23.6 | 0.6 | 28.0*
Cc1cc(/C=C2\C(=N)N3N=C(c4ccco4)SC3=NC2=O)c(C)n1Cc1ccccc1 | 36.3* | 36.1* | 12.9 | 0.7 | 15.7 | 0.2 | 70.1*
O=S(=O)(Nc1ccc(O)c(Sc2nc3ccccc3s2)c1)c1ccc(F)cc1 | 14.3 | 52.1* | -7.6 | 3.5 | -3.3 | -1.3 | 40.3*
CCOC(=O)c1c2c3c(cccc3[nH]c1=O)C(=O)c1ccccc1-2 | 4.4 | -1.6 | 7.4 | 0.4 | 13.2 | 7.6 | x
Nc1c(C(=O)Nc2nc3ccccc3s2)sc2nc(-c3cccs3)ccc12 | 9.1 | 50.1* | 6.3 | 1.1 | 18.3 | 7.3 | 43.3*
NC(=O)COC(=O)C1c2ccccc2Oc2ccccc21 | 10.3 | -4.8 | 4.3 | -7.6 | 1.1 | 4.8 | x
O=C(CNCc1ccc(Cl)cc1)Nc1cc(S(=O)(=O)N2CCCC2)ccc1Cl | 19.6 | x | 0.3 | x | 3.2 | x | x
CC1=Nc2nc(N3CCCCC3)c(C#N)c3c4c(nc(c23)N1)N(c1ccc(C(C)C)cc1)C(=O)C4 | 6.1 | 63.3* | 10.7 | 1.4 | 9.9 | 3.0 | 29.4*
CCCCNC(=O)c1sc(=S)n2c1[nH]c(=O)c1ccccc12 | 26.1* | 34.9* | 30.9* | -0.5 | 38.0* | 5.9 | 63.1*
Cc1ccc(C(=O)O)cc1N1C(=O)c2cccc3c([N+](=O)[O-])ccc(c23)C1=O | 15.4 | 36.0* | 40.8* | 1.2 | 36.3* | -0.6 | 8.9
N#CCN(CC#N)C(=O)C1c2ccccc2Oc2ccccc21 | 1.9 | 62.2* | 12.3 | 1.2 | 5.2 | -1.0 | 2.6
CN(C)c1ccc(/C=N/NC(=S)NCc2ccccc2)cc1 | 2.7 | 17.5 | 8.7 | 4.5 | -5.9 | -0.2 | x
COc1ccc(COC(=O)c2cccc(S(=O)(=O)N3CCN(C(C)=O)CC3)c2)cc1 | -6.8 | 3.8 | 5.6 | -0.8 | 2.7 | 11.8 | x
O=C(O)CC1Sc2ccccc2NC1=O (configuration not stated) | 1.6 | 0.6 | 6.4 | 2.0 | 9.4 | -3.0 | x
CC(C)COc1ccc(CNC(=S)Nc2ccccc2)cc1Cl | -0.2 | 6.4 | 3.1 | 4.0 | -9.1 | -2.2 | x
CCN1/C(=C/C=C/c2oc3ccc(-c4ccccc4)cc3[n+]2CC)Oc2ccc(-c3ccccc3)cc21 | 26.3* | 59.4* | 18.7 | -49.0 | 28.8 | -1.4 | 12.5
Cc1c(C(=O)N2CCCCC2)c(S(=O)(=O)Nc2ccc(F)cc2F)c(C)n1C | 2.3 | -0.1 | 6.2 | 0.7 | -11.5 | 0.0 | x
N#Cc1ccc(CN2CCN(C(=O)Cn3nc(C(N)=O)c4ccccc4c3=O)CC2)cc1 | -0.9 | -1.3 | 7.9 | -0.9 | -10.1 | 1.5 | x
O=C1CC(Nc2ccc(N3CCOCC3)cc2)C(=O)N1c1cccc(C(F)(F)F)c1 (configuration not stated) | 2.8 | 46.1* | 3.9 | 0.8 | 12.5 | -1.1 | 5.8
COc1ccc(N2C3=C(CC4=C2CCCC4=O)C(=O)CCC3)cc1 | 2.8 | 44.0* | 13.8 | -0.3 | 13.7 | 0.7 | 6.7
COc1cc(-c2nc(Cc3ccccc3Cl)no2)cc(OC)c1OC | 4.0 | 20.5 | 0.4 | 4.4 | 4.5 | 2.7 | x
COCc1ccc(CN2CCCC(C(=O)Nc3ccc(-c4cscn4)cc3)C2)o1 (configuration not stated) | 1.1 | 7.8 | 2.6 | 4.3 | 3.0 | -0.1 | x
O=C(CCCCCN1C(=O)c2cccc3cccc(c23)C1=O)NCc1cccnc1 | x | 48.8* | x | 0.3 | x | 1.2 | 2.9
Cc1sc(NC(=O)CN(C(=O)c2ccccc2F)C2CCCC2)c(C(N)=O)c1C | -2.3 | 4.5 | -3.2 | 3.5 | 4.9 | -1.2 | x
COc1ccc2noc3c2c1C(=O)c1ccccc1-3 | 19.9 | 38.1* | 24.6 | -64.6 | 38.0* | 4.7 | 25.0*
Cc1cc(/C=C2/SC(=S)N(c3cccc(Cl)c3)C2=O)c(C)n1-c1cccnc1 | 2.0 | 39.4* | -6.5 | 1.1 | 9.0 | 1.4 | 36.9*
